High-throughput results (PubChem BioAssay)
The list is not random: actives were taken first. Their share in the collection is about 2.8%.
MBNL1 CUG block: qHTS Assay for Inhibitors of MBNL1-poly(CUG) RNA binding; AID 2675, 2010; 280,000 tested, 0.036% active; Potency, µM (doses to about 57.5 µM), hits mostly inhibitors; TR-FRET MBNL1-His/biotin-(CUG)12 binding, 665/545 ratio; active = well fitted inhibition curve with a large enough effect in the signal ratio, with a control signal flat, not every such curve was filed as active; inconclusive = small, poorly fitted or top-dose-only effect, or effect the other way, or a change in a side signal; inactive = no such curve, though single readings can be large or run the other way; the % refers to the signal ratio
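Compound titration spanned 92 nM–58 uM against the MBNL1-His/biotin-(CUG)12 complex. After 60 min at room temperature with 5 nM streptavidin-XL665 and 0.055 ng/ul terbium anti-His, ratiometric 665/545 nm emission (Ex 340 nm) normalized to controls.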
a7 integrin act: qHTS for Activators of Integrin-Mediated Alleviation for Muscular Dystrophy. alpha7betagal myoblasts, beta-gal FDG fluorescence, 48 h. Potency, µM (titrated, usually from 38.3 µM), actives largely listed as activators. 350,000 tested, 0.064% active. AID 624291, 2012; also: nearly all actives have a fitted effect of over 60% in size
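alpha7betagal+/- myoblasts (passage 13, 250/well) treated 48 h at 37C with compounds at 1:260 dilution of DMSO stock. Lysed, then beta-galactosidase activity read as FDG fluorescence (ex 480/em 540) after 30 min, with pre-read for autofluorescence.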
CBFb RUNX1 block: qHTS Assay for Compounds Blocking the Interaction Between CBF-beta and RUNX1 for the Treatment of Acute Myeloid Leukemia. Potency, µM (top dose mostly 59.8 µM), most hits filed as inhibitors. Runt-related transcription factor 1 (Homo sapiens) + Core-binding factor subunit beta …. AlphaScreen CBFb-His/RUNX1-biotin binding, biochemical. 230,000 tested, under 10 active. AID 1477, 2009
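Compounds were screened at multiple concentrations against a preformed CBF-beta(His)/RUNX1(biotin) complex (30 nM of each) for 15 min at room temperature, followed by 90 min with nickel and streptavidin beads and AlphaScreen reading.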
DRD3 antagonist: qHTS of D3 Dopamine Receptor Antagonist: qHTS; AID 652054, 2013; D3R cells, DiscoveRx beta-arrestin luminescence, antagonist mode; stronger effect = lower value; max response, negative = inhibition, %; 360,000 tested, 2.5% active; in the data active = max response below about -50%; inconclusive = no clear call, values can overlap the other calls
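Cells expressing the human receptor were seeded at 1500 cells/well, incubated overnight at 37 degrees C in 5% CO2, then exposed to library compounds with dopamine controls for 90 minutes at 37 degrees C before luminescent detection.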
DRD3 agonist: qHTS of D3 Dopamine Receptor Agonist: qHTS. D3R DiscoveRx beta-arrestin cells, luminescence, 90 min. max activation, %. 410,000 tested, 0.58% active. AID 652048, 2013; in the data active = max activation above about 30%
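Agonist mode: compounds and dopamine controls were applied to plated cells for 90 min at 37 degrees C after an overnight attachment at 1500 cells/well. Luminescent read-out followed 30 - 60 minutes at room temperature with DiscoveRx detection reagent.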
PTHR1 agonist: qHTS for PTHR1 Agonists: Primary Screen; Parathyroid hormone/parathyroid hormone-related peptide receptor (Homo sapiens), Q03431; HEK293 GP2 PTHR1 cells, GloSensor cAMP luminescence, 1 h; Potency, µM (titrated, usually from 115 µM), usual class: activators; 410,000 tested, 0.075% active; AID 743266, 2014; also: nearly all actives have a fitted effect of over 55% in size
Target sequence (Q03431 whole entry, looked up): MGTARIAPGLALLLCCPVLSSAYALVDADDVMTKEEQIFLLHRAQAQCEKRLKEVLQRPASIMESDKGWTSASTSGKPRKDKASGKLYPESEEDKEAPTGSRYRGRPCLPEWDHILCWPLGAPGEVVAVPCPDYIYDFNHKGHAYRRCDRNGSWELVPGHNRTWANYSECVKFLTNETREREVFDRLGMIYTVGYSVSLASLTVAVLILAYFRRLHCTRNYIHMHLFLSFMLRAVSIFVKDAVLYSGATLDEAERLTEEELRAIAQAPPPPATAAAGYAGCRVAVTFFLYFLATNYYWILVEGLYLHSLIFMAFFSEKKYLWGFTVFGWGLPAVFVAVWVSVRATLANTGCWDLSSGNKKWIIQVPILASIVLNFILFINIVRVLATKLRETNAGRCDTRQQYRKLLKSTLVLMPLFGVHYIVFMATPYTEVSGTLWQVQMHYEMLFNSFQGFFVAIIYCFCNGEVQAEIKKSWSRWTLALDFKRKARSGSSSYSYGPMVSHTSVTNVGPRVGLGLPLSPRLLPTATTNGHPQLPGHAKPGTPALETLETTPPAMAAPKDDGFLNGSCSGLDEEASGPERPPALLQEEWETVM
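HEK-293-derived GP2 cells expressing PTHR1 and a GloSensor cAMP reporter, 3,000/well, plated overnight, given luciferin plus IBMX (each 0.5 mM as added) for 1 h at 37 °C, then compound for 1 h at 37 °C. Luminescence was read after 15 min at room temperature.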
Hits are given with their value; i = inactive; ? = inconclusive; nt = not tested or not shown. Unless noted, calls follow the shape of the dose curve; as a rule, active = well fitted curve in the direction sought with a large enough effect; inconclusive = small, poorly fitted or top-dose-only effect, or another doubt; inactive = no such curve, though single readings can be large; an effect the other way counts as inactive or inconclusive.

SMILES | MBNL1 CUG block | a7 integrin act | CBFb RUNX1 block | DRD3 antagonist | DRD3 agonist | PTHR1 agonist
COC(=O)c1ccc(C(=O)OC)c(NC(=O)COC(=O)CCOc2ccc(C)cc2)c1 | nt | i | nt | -62 | i | i
CCCS(=O)(=O)NC(=O)C1(C)CCN(C(=O)c2cccc(C(F)(F)F)c2)C1 (stereo not drawn) | nt | nt | nt | i | i | i
COc1cc(NC(=O)C2CCN(S(=O)(=O)c3c(C)noc3/C=C/c3ccccc3F)CC2)cc(OC)c1OC | nt | nt | nt | nt | i | i
O=C1c2ccccc2C(=O)C1c1ccc(O)cc1 | i | i | ? | i | i | i
COc1ccc(NC(=O)CN2CCc3ccccc3C2)cc1OC | nt | i | i | i | i | i
Cc1c(C(=O)NCC(c2ccco2)N2CCCC2)sc2ccccc12 (stereo not drawn) | nt | i | nt | -64 | i | i
COc1cc(C2c3cc4c(cc3OC(Nc3ccc(C(=O)O)cc3)C2C)OCO4)cc(OC)c1OC (stereo not drawn) | nt | i | nt | i | 32.7 | i
Cn1c(SCC(=O)NCCC2=CCCCC2)nnc1C(F)(F)F | nt | i | nt | -70.0 | i | i
O=C(NNC1=Nc2ccccc2SC1)c1ccc(Cl)cc1 | i | i | i | -73 | i | i
CSc1ccccc1C(=O)C1CCCN(C(=O)CCN2CCCO2)C1 (stereo not drawn) | i | i | i | i | i | i
O=C(CNS(=O)(=O)c1ccccc1)NCc1ccccn1 | ? | i | i | -51 | i | i
COCCCNCCOc1ccc(C)cc1[N+](=O)[O-] | i | i | i | -84 | i | i
CCC(=O)N1c2ccccc2CC1C(=O)NCc1cccc(C)c1 (stereo not drawn) | nt | nt | nt | nt | i | i
CC(C)C[C@@H](CN1CCC[C@@H]1CN1C(=S)NC[C@@H]1Cc1ccc(O)cc1)N1C[C@H](Cc2ccc(O)cc2)N(CC2CCCCCC2)C1=S | nt | nt | nt | i | i | ?
COc1ccccc1N=c1oc2c(OC)cccc2cc1C(=O)NCc1ccco1 | ? | i | i | i | i | i
CC1=C(C(=O)Nc2ccccc2)C(c2ccc(C(C)C)cc2)N2C(=O)CSC2=N1 (stereo not drawn) | i | i | i | -50.6 | i | i
CCCC1=Nc2cc(C(=O)NC3CCCCC3)ccc2Sc2ccc(C)cc21 | nt | nt | nt | nt | i | ?
O=C(COc1cccc2ccccc12)NNC(=O)CSCCO | nt | i | i | -50 | i | i
NC(=O)c1ncn([C@@H]2O[C@H](CNCc3ccc(-c4cc(C(F)(F)F)ccc4Cl)o3)[C@@H](O)[C@H]2O)n1 | nt | i | nt | -52 | i | i
Cc1ccccc1NC(=S)NC1CCN(Cc2ccccc2)CC1 | i | i | i | -50 | i | i
c1ccc(N/N=C(\Cc2nc3ccccc3[nH]2)c2ccccc2)cc1 | nt | i | i | i | i | i
NCc1cc2c3c(c1)CCCN3CCC2 | i | i | nt | -65.5 | i | i
COc1ccc(C2c3c(-c4ccccc4)n[nH]c3C(=O)N2c2ccc(C(=O)O)cc2)c(OC)c1 (stereo not drawn) | nt | nt | nt | nt | i | i
COc1ccc(C(CNC(=O)C(C)(C)Oc2ccc(Cl)cc2)N2CCCCC2)cc1 (stereo not drawn) | i | i | nt | -83 | i | i
CC(C)CCn1nnnc1C(c1ccccc1)N1CCN(C)CC1 (stereo not drawn) | i | i | i | i | i | i
Oc1ccc(-c2nc3ncccn3c2Nc2ccc3c(c2)OCO3)cc1 | ? | i | i | -55 | i | i
Cc1ccccc1OCCCC(=O)NCc1ccco1 | i | i | i | -123.2 | i | i
CN(CC(=O)N1CCc2ccccc21)S(=O)(=O)c1ccc(Cl)cc1 | i | i | i | i | i | i
O=C(CCC(=O)N1CCOc2ccc(Cl)cc21)NCCCN1CCC(Cc2ccccc2)CC1 | i | i | nt | -71 | i | i
CCOC(=O)c1ccc(NNC(=O)CC)c([N+](=O)[O-])c1 | nt | i | i | i | i | i
